Compound activity (PubChem)
The list is not random: actives were taken first. Their share in the collection is about 19%.
TDP1 cell noCPT: qHTS for Inhibitors of human tyrosyl-DNA phosphodiesterase 1 (TDP1): qHTS in cells in absence of CPT | DT40 Tdp1-/- hTDP1 cells, no CPT, ATP luminescence, 48 h | Potency, µM (doses to about 46.2 µM), for the others: at the highest dose activity change, negative = growth inhibition, hits mostly inhibitors | 15% of 420,000 active | AID 686978, 2013; note: potency is the fitted concentration of half-maximal effect; nearly all actives have a fitted effect of over 55% in size
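Seeded 400 DT40-hTDP1 cells/well (vehicle DMSO, no 20 nM CPT); pinned compounds; ≥48 hr at 37 °C; CellTiter-Glo luminescence as viability measure.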
HT1080-NT tox: kills 2HG-producing HT-1080-NT fibrosarcoma cells. AID 686970. Potency, µM (titrated, usually from 46.1 µM), for the others: at the highest dose activity, negative = less viability, actives largely listed as cytotoxic. 1.6% of 360,000 active. HT-1080-NT fibrosarcoma viability, CellTiter-Glo ATP luminescence, 48 h;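 note: NT is the 2HG producing partner of a matched IDH1 knockdown line; potency is the fitted concentration of half-maximal effect; 0% = DMSO-treated cells and -100% = media-only wells without cells; nearly all actives have a fitted effect of over 55% in size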
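750 cells/well, RPMI + 5% FBS; 2 h settle, compound pin-transfer, 48 h at 37 degrees C. CellTiter-Glo 10 min RT, luminescence. Normalized to DMSO and media-only wells.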
HT1080 IDH1KD tx: toxicity to HT-1080 IDH1 knockdown cells (counter line); HT-1080 IDH1 knockdown viability, ATP luminescence, 48 h; Potency, µM (doses to about 46.1 µM), inactives show at the highest dose activity, negative = toxicity, hits mostly cytotoxic; 2% of 360,000 active; AID 686971;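 note: potency is the fitted concentration of half-maximal effect; 0% = DMSO wells and -100% = cell-free medium wells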
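Using the IDH1-knockdown HT-1080 line run in the same batch and compound series as the NT line, viability after 48 h at 37 °C was determined by CellTiter-Glo luminescence and expressed as % activity.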
TDP1 cell CPT: DT40-hTDP1 cell growth loss with CPT; chicken DT40 Tdp1-/-;hTDP1 cells + 20 nM CPT, ATP luminescence, 48 h; 12% of 420,000 active; Potency, µM (doses to about 46.2 µM), without a hit: top-dose activity change, negative = growth inhibition, most hits filed as inhibitors; AID 686979; note: potency is the fitted concentration of half-maximal effect; nearly all actives have a fitted effect of over 55% in size
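Chicken DT40 Tdp1-/- cells complemented with human TDP1, 400 cells/well, exposed to compounds plus 20 nM camptothecin for at least 48 h at 37 C; viability read as ATP content by CellTiter-Glo luminescence.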
IL1B secr inh: inhibitors of inflammasome signaling (IL-1 beta secretion); THP-1 LPS/ATP IL-1B secretion, AlphaLISA, 16 h; active compounds read low; activity change, % at 57.5 µM; 4.7% of 360,000 active; AID 743279; in the data active = activity change below about -50%; inconclusive = mostly about -30% to -49%
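THP-1 cells pretreated 1 hr with compounds (up to 57.5 uM final), then stimulated with LPS (250 ng/mL final) plus ATP (1.25 mM final); secreted IL-1B measured by AlphaLISA after 16 hr, decreased signal indicating inhibition.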
Active calls of the source: *; ? = inconclusive; · = not tested or not shown; [ ] = another dose, or the depositor's remark. Unless noted, calls come from the whole dose curve; as a rule, active = well fitted curve in the direction sought with a large enough effect; inconclusive = small, poorly fitted or top-dose-only effect, or another doubt; inactive = no such curve, though single readings can be large; an effect the other way counts as inactive or inconclusive. Unless noted, % is set by controls: 0 for no effect and ±100 for the full control effect.

SMILES	TDP1 cell noCPT	HT1080-NT tox	HT1080 IDH1KD tx	TDP1 cell CPT	IL1B secr inh
CC(Cc1ccccc1)NC(=O)C(c1ccc(N)cc1)c1ccc(N)cc1 (centres undefined)	?	22.8%	2.8%	11.6µM*	0.0
Cc1ccc(N2C(=O)NC(=O)/C(=C/c3cnn(-c4ccc(C)cc4)c3)C2=O)cc1	18.4µM*	-5.5%	-2.3%	16.4µM*	-10.3
COc1cccc(NP(=O)(Oc2ccccc2Cl)Oc2ccccc2Cl)c1	18.4µM*	20.6µM*	?	?	-87.3*
C[C@H](NC(=O)[C@@H](N)Cc1ccc(O)cc1)C(=O)N[C@@H](Cc1ccccc1)C(=O)N[C@@H](Cc1ccccc1)C(N)=O	-6.0%[4.12 µM]	·	·	-2.1%[4.12 µM]	·
c1ccc(N2CCN(c3ccccc3)CC2)cc1	-15.6%	·	·	10.0%	·
OC[C@H]1O[C@@H](n2cnc3cc(Cl)c(Cl)cc32)[C@H](O)[C@H]1O	?	·	·	16.4µM*	·
O=C1NC(=O)N(c2ccccc2)C(=O)/C1=C\c1ccc([N+](=O)[O-])s1	8.2µM*	4.3%	-2.0%	20.6µM*	-69.4*
COC(=O)C1=C(c2ccc(F)cc2OCc2ccccc2)C[C@@H]2CC[C@H]1N2C(=O)NCc1ccccc1	?	-24.8%	-12.1%	?	?
Oc1ccc2c3c1O[C@H]1[C@@H](O)C=C[C@H]4[C@@H](C2)NCC[C@@]341	-15.8%[92.5 µM]	·	·	-19.3%[92.5 µM]	·
ClCCN1CCN(c2ccnc3cc(Cl)ccc23)CC1	14.6µM*	-9.0%	-9.3%	13µM*	-50.1*
CC1Cc2ccccc2N1Cc1cccc(S(=O)(=O)N(C)C)c1 (centres undefined)	?	-26.6%	-23.0%	?	-1.0
COc1cc(C(=O)NC(=S)N2C[C@H]3C[C@H](C2)c2cccc(=O)n2C3)cc(OC)c1OC	-29.4%	16.6%	-5.9%	-1.4%	-12.5
COC(=O)C1=C(c2ccc(F)cc2OCc2ccccc2)C[C@@H]2CC[C@H]1N2C(=O)NCc1ccccc1OC	?	-5.3%	-11.5%	25.9µM*	0.0
Cc1cccc(NC(=O)CN2CCN(C(=O)COc3cccc(Br)c3)CC2)c1C	?	-0.9%	3.7%	-27.7%	-7.0
CC(C)c1ccc(CNC(=O)c2ccc(N3CCCC3)c(NC(=O)NCc3ccccc3)c2)cc1	23.1µM*	·	·	14.6µM*	·
CCOC(=O)[C@]12Cc3cc(Cl)ccc3[C@H]1N(CC(=O)OC)C(=O)c1ccccc12	4.11µM*	5.8µM*	7.31µM*	9.2µM*	·
Cc1ccccc1NCC(=O)N/N=C/C(Br)=C/c1ccccc1	13µM*	?	17.8µM*	5.17µM*	?
CC(NC1CCCCC1)C(O)C12CC3CC(CC(C3)C1)C2 (centres undefined)	16.4µM*	?	?	18.4µM*	-54.7*
COc1ccc(C2C(C#N)=C(N)Oc3c2c(=O)oc2ccccc32)cc1Cn1cc([N+](=O)[O-])cn1 (centres undefined)	-1.2%	13.9%	8.6%	-13.2%	-12.0
Cc1ccc(-n2c(O)c(C=NCc3ccco3)c(=O)[nH]c2=S)cc1C	-6.1%	-4.6%	-6.9%	-4.2%	·
CCN(CC)P(=O)(/C=C(\Cl)c1ccccc1)/C=C(\Cl)c1ccccc1	-0.7%	4.4%	-0.4%	-20.7%	-3.7
COC(=O)C1=C(c2ccccc2)C[C@@H]2CC[C@H]1N2C(=O)NCc1ccc(F)cc1	-19.0%	0.5%	-2.6%	-18.5%	-16.0
Cc1ccc(C)c(NC(=O)CSc2nnc([C@@H](N)Cc3c[nH]c4ccccc34)o2)c1	0.1%	8.6%	3.3%	-11.6%	5.0
Oc1cccc(Nc2ncnc3sc4c(c23)CCCC4)c1	14.6µM*	·	·	16.4µM*	·
NC(Cc1ccc(Cl)cc1)c1csc(Nc2cnccn2)n1 (centres undefined)	-82.9%	?	?	-89.1%	?
SMILES	TDP1 cell noCPT	HT1080-NT tox	HT1080 IDH1KD tx	TDP1 cell CPT	IL1B secr inh
CCCCNS(=O)(=O)c1ccc(OCC(=O)N2CCN(Cc3ccc4c(c3)OCO4)CC2)cc1	?	-8.4%	-1.1%	10.3µM*	-28.6
COc1ccc(-c2nn(CCC#N)cc2C(=O)NCc2ccccc2)cc1[N+](=O)[O-]	15.5%	-1.3%	-1.2%	0.9%	-12.2
COC(=O)C(c1ccccc1)C1CCCCN1 (centres undefined)	2.8%	·	·	-19.0%	·
COP(=S)(OC)SCN1C(=O)c2ccccc2C1=O	?	0.8%	-19.8%	?	12.9
S=P(NCCSCc1ccccc1)(N1CC1)N1CC1	7.31µM*	-9.8%	-17.6%	3.66µM*	-21.4
Cc1cccc(CCNCc2cc3cc(C)cc(C)c3[nH]c2=O)c1	-24.2%	-3.6%	-14.7%	?	0.0
COc1cc(-c2ccc(-[n+]3nc(-c4ccccc4)nn3-c3ccc([N+](=O)[O-])cc3)c(OC)c2)ccc1-[n+]1nc(-c2ccccc2)nn1-c1ccc([N+](=O)[O-])cc1	5.96µM*	·	·	2.66µM*	·
Cc1ccccc1NC(=O)CCl	23.1µM*	-11.3%	-1.0%	18.4µM*	-86.3*
COC(=O)c1ccc(CN2CCN(Cc3ccccc3)CC2)cc1	-12.9%	0.3%	-3.6%	-12.7%	8.0
Cc1[nH]c2ccccc2c1CCCNC1CCCCC1	18.4µM*	-16.4%	-17.5%	?	?
COc1ccc(CNC(=O)Cn2c(=O)oc3cc(S(=O)(=O)N4CCCC4)ccc32)cc1	?	-22.9%	-12.1%	18.4µM*	-6.2
COc1nc2ccccc2nc1N1CC1	1.64µM*	26.1%	10.2%	0.92µM*	31.6
COC(=O)C1=C(c2ccc3ccccc3c2)C[C@@H]2CC[C@H]1N2C	-28.8%	2.8%	0.0%	?	-19.9
O=C(NCCSc1c(-c2ccccc2)[nH]c2ccccc12)c1ccc(S(=O)(=O)N2CCOCC2)cc1	8.2µM*	·	·	5.8µM*	·
O=C1C(=Cc2cn(-c3ccccc3)nc2-c2ccc(OCc3ccc(Cl)cc3)cc2)SC(=S)N1CCS(=O)(=O)O	?	?	-23.3%	?	?
O=C1CCCN1c1ccc(S(=O)(=O)O)cc1 (tested in a mixture with another compound)	1.3%	2.3%	18.9%	-1.4%	0.0
Cc1cc(N(CCCl)CCCl)ccc1C=Cc1ccncn1	4.61µM*	-5.1%	?	2.59µM*	-15.4
CCNC(=O)C1OC(n2cnc3c(N)ncnc32)C(O)C1O (centres undefined)	-5.1%	?	?	6.0%	?
C[C@H]1CNCCc2ccc(Cl)cc21	-11.9%	·	·	-2.6%	·
CC(=O)N1Cc2cnnn2-c2ccccc2C1(C)C#N (centres undefined)	19.9%	5.8%	11.8%	1.1%	6.9
